Data from PubChem BioAssay AID1159580 (chemical genetic matrix, 2015).
The campaign covered roughly 5,500 compounds. About 2,000 (36%) were called active. Roughly 18% stayed inconclusive and do not appear here. No stated cut-off is given here; in the data, active means normalized growth mostly below about 0.91 (no sharp cut-off); inconclusive means no clear call, values can overlap the other calls; inactive means mostly above about 0.92. The list shows a part of the results.

Assay: chemical genetic growth profiling, strain panel (AID 1159580);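 further: tested at 20 µM; growth read once vehicle control cultures reached saturation at 30 °C; 1 = growth at the plate median or of vehicle wells; lower values mean less growth of the strain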
Conditions: S. cerevisiae deletion strains, growth OD
[1] = locus YAL040C, strain CLN3, active compounds read low
[2] = locus YCL061C, strain MRC1 (second series), active compounds read low
[3] = locus YDR150W, strain NUM1, active compounds read low
[4] = locus YDR363W, strain ESC2, active compounds read low
[5] = locus YER002W, strain NOP16, active compounds read low
[6] = locus YGR078C, strain PAC10, active compounds read low
[7] = locus YJR075W, strain HOC1, active compounds read low
[8] = locus YMR263W, strain SAP30, active compounds read low
[9] = locus YNL128W, strain TEP1, active compounds read low
[10] = locus YNL153C, strain GIM3, active compounds read low
[11] = locus YNL175C, strain NOP13, active compounds read low
[12] = locus YNL197C, strain WHI3, active compounds read low
[13] = locus YNL224C, strain SQS1, active compounds read low
[14] = locus YNL322C, strain KRE1, active compounds read low
[15] = locus YOR083W, strain WHI5 (second series), active compounds read low
[16] = locus YMR307W, strain GAS1, active compounds read low

Measured: normalized growth

Cc1ccc2c(c1)C(N1CCN(C)CC1)=Nc1cccnc1N2
inactive: [1] 0.99 | [2] 0.989 | [3] 0.986 | [4] 1.02 | [5] 1 | [6] 0.983 | [7] 1 | [8] 0.982 | [9] 1.09 | [10] 0.998 | [11] 0.997 | [12] 0.988 | [13] 1.01 | [14] 0.988 | [15] 0.991

COCC1=C(C(=O)OC(C)OC(=O)OC(C)C)N2C(=O)[C@@H](NC(=O)/C(=N\OC)c3csc(N)n3)[C@H]2SC1 (stereo partly drawn)
inactive: locus YAL021C, strain ccr4, active compounds read low 0.98 | locus YAL026C, strain drs2, active compounds read low 0.967 | locus YAL030W, strain snc1, active compounds read low 0.982 | locus YBL061C, strain skt5, active compounds read low 0.968 | locus YBR009C, strain hhf1, active compounds read low 0.96 | locus YBR023C, strain chs3, active compounds read low 0.982 | locus YBR171W, strain sec66, active compounds read low 0.968 | locus YBR231C, strain swc5, active compounds read low 0.967 | locus YBR279W, strain paf1, active compounds read low 0.98 | locus YCL011C, strain gbp2, active compounds read low 0.973 | locus YCL016C, strain dcc1, active compounds read low 0.982 | locus YCL061C, strain MRC1, active compounds read low 0.981 | locus YCL069W, strain vba3, active compounds read low 0.976 | locus YCR088W, strain abp1, active compounds read low 0.97 | locus YDL005C, strain med2, active compounds read low 0.966 | locus YDL040C, strain nat1, active compounds read low 0.977 | locus YDR001C, strain nth1, active compounds read low 0.97 | locus YDR069C, strain doa4, active compounds read low 0.971 | locus YDR137W, strain rgp1, active compounds read low 0.93 | locus YDR159W, strain sac3, active compounds read low 0.95 | locus YDR195W, strain ref2 0.927 | locus YDR297W, strain sur2, active compounds read low 0.979 | locus YDR334W, strain swr1, active compounds read low 0.976 | locus YDR335W, strain msn5, active compounds read low 0.987 | locus YDR392W, strain spt3, active compounds read low 0.919 | locus YEL003W, strain gim4, active compounds read low 0.984 | locus YEL037C, strain rad23, active compounds read low 0.969 | locus YEL061C, strain CIN8 (second series), active compounds read low 0.971 | locus YER015W, strain faa2, active compounds read low 0.98 | locus YER016W, strain bim1, active compounds read low 0.98 | locus YER111C, strain swi4, active compounds read low 0.972 | locus YER155C, strain BEM2 (second series), active compounds read low 0.972 | locus YFR010W, strain ubp6, active compounds read low 0.964 | locus YGL167C, strain pmr1, active compounds read low 0.967 | locus YGL173C, strain kem1, active compounds read low 0.968 | locus YGL227W, strain vid30, active compounds read low 0.96 | locus YGL240W, strain doc1, active compounds read low 0.981 | locus YGL253W, strain hxk2, active compounds read low 0.986 | locus YHR013C, strain ard1, active compounds read low 0.976 | locus YHR027C, strain rpn1, active compounds read low 0.985 | locus YHR030C, strain SLT2, active compounds read low 0.968 | locus YHR079C, strain IRE1, active compounds read low 0.999 | locus YHR142W, strain chs7, active compounds read low 0.982 | locus YJL092W, strain hpr5, active compounds read low 0.972 | locus YJL095W, strain BCK1 (second series), active compounds read low 0.989 | locus YJL095W, strain BCK1, active compounds read low 0.977 | locus YJL115W, strain asf1, active compounds read low 0.966 | locus YJL129C, strain trk1, active compounds read low 0.974 | locus YJL154C, strain vps35, active compounds read low 0.976 | locus YJL164C, strain tpk1, active compounds read low 0.998 | locus YJL166W, strain qcr8, active compounds read low 0.998 | locus YJL187C, strain SWE1, active compounds read low 0.982 | locus YJR066W, strain TOR1, active compounds read low 0.927 | locus YKL160W, strain elf1, active compounds read low 0.994 | locus YKR026C, strain gcn3, active compounds read low 0.962 | locus YKR091W, strain srl3, active compounds read low 0.981 | locus YLL001W, strain dnm1, active compounds read low 0.976 | locus YLL026W, active compounds read low 0.971 | locus YLL041C, strain sdh2, active compounds read low 0.992 | locus YLR027C, strain aat2, active compounds read low 0.979 | locus YLR113W, strain HOG1, active compounds read low 0.943 | locus YLR221C, strain rsa3, active compounds read low 0.997 | locus YLR258W, strain gsy2, active compounds read low 0.978 | locus YLR262C, strain YPT6 (second series), active compounds read low 0.987 | locus YLR320W, strain mms22, active compounds read low 0.983 | locus YLR342W, strain FKS1, active compounds read low 0.973 | locus YLR357W, strain rsc2, active compounds read low 0.929 | locus YLR370C, strain arc18, active compounds read low 0.956 | locus YLR384C, strain iki3, active compounds read low 0.976 | locus YML120C, strain ndi1, active compounds read low 0.967 | locus YMR058W, strain fet3, active compounds read low 0.981 | locus YMR125W, strain sto1, active compounds read low 0.926 | locus YMR129W, active compounds read low 0.97 | locus YMR205C, strain PFK2, active compounds read low 0.937 | locus YMR231W, strain pep5, active compounds read low 0.967 | locus YNL071W, strain lat1, active compounds read low 0.986 | locus YNL183C, strain NPR1, active compounds read low 0.945 | locus YNL209W, strain ssb2, active compounds read low 0.986 | locus YNL248C, strain rpa49, active compounds read low 0.99 | locus YNL322C, strain KRE1 (second series), active compounds read low 0.982 | locus YNR049C, strain mso1, active compounds read low 0.98 | locus YOR001W, strain rrp6, active compounds read low 0.978 | locus YOR070C, strain gyp1, active compounds read low 0.976 | locus YOR080W, strain dia2, active compounds read low 0.967 | locus YOR083W, strain WHI5, active compounds read low 0.993 | locus YOR106W, strain vam3, active compounds read low 0.983 | locus YOR231W, strain MKK1, active compounds read low 0.973 | locus YOR265W, strain rbl2, active compounds read low 0.982 | locus YOR270C, strain vph1, active compounds read low 0.951 | locus YOR290C, strain snf2, active compounds read low 0.962 | locus YPL051W, strain arl3, active compounds read low 0.994 | locus YPL078C, strain atp4, active compounds read low 0.986 | locus YPL106C, strain sse1, active compounds read low 0.982 | locus YPL240C, strain hsp82, active compounds read low 0.99 | locus YPL256C, strain CLN2, active compounds read low 0.974

CCCN1CCCC2Cc3[nH]ncc3CC21 (stereo not drawn)
inactive: [1] 0.972 | [2] 1 | [3] 0.995 | [4] 1.02 | [5] 0.992 | [6] 0.997 | locus YGR229C, strain SMI1, active compounds read low 0.989 | [7] 1 | [8] 0.997 | [16] 0.992 | [9] 0.989 | [10] 1.1 | [11] 0.994 | [12] 0.992 | [13] 0.98 | [14] 1.02 | [15] 0.986 | locus YPL241C, strain CIN2, active compounds read low 1

CC(C)NP(=O)(NC(C)C)OP(=O)(NC(C)C)NC(C)C
inactive: [1] 0.983 | [2] 1 | [4] 0.998 | [5] 0.995 | [6] 0.991 | [7] 1.01 | [8] 0.991 | [16] 0.995 | [9] 0.99 | [11] 0.991 | [12] 0.995 | [13] 0.991 | [14] 1.01 | [15] 0.991 | locus YPL055C, strain LGE1, active compounds read low 1.01
